# UHRF1 binding – UHRF1 methyl-DNA binding inhibition; UHRF1 binding to methylated oligo, TR-FRET; inhibition, % at 4.4 µM; 0.75% of 370,000 active; in the data active = inhibition above about 21%;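 note: UHRF1 SRA domain binding a hemimethylated CpG hairpin DNA probe; 0% = median of test compound wells and 100% = reference inhibitor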
# DNMT1 block – DNMT1 (human) enzyme inhibition; 0.83% of 360,000 active; P26358; inhibition (reported as % activation of signal), % at 10 µM; DNMT1 molecular beacon, Hinp1I cleavage, fluorescence; AID 588458; in the data active = inhibition above about 50%
# Target sequence (P26358 504-1616 limits assumed): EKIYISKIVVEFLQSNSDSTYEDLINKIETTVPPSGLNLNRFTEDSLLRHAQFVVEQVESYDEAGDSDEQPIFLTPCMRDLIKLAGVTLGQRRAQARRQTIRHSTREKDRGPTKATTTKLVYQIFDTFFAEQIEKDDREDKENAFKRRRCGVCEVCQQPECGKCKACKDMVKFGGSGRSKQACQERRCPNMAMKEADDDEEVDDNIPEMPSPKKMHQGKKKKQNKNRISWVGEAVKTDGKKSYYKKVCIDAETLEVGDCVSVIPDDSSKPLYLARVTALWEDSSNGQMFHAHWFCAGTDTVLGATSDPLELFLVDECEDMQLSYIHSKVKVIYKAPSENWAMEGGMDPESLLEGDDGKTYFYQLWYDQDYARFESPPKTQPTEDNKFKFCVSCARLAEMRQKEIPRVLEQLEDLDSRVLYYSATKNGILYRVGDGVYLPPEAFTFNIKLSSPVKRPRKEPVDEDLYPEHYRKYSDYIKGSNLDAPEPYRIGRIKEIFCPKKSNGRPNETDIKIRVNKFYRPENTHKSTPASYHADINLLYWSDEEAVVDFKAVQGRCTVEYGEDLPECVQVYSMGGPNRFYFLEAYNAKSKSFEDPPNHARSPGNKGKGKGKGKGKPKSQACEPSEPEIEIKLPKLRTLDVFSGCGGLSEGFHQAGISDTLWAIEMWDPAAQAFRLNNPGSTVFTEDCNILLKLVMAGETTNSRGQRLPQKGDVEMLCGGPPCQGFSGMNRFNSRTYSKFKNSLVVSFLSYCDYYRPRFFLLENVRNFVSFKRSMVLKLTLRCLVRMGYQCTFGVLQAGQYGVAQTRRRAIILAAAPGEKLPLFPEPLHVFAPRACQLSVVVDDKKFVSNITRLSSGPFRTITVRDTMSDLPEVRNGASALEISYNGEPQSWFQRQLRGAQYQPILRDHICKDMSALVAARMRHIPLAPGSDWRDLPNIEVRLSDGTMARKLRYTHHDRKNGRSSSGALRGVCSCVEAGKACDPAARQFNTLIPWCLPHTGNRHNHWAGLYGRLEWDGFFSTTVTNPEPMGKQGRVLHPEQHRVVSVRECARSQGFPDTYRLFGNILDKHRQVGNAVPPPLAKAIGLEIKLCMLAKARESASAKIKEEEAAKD
# rCAG binder – binds r(CAG) RNA repeats | r(CAG) RNA repeat, TO-PRO-1 dye displacement fluorescence | inhibition, % at 3 µM | 1.3% of 370,000 active;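 active = inhibition above the plate cutoff, the mean of all test compounds on that plate plus 3 SD, cut at about 35% in these data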;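 note: 0% = DMSO alone and 100% = 100 µM mitoxantrone as full dye displacement; higher means more dye released from RNA so lower well fluorescence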
# MBD2 inh – inhibitors of human MBD2 binding to methylated oligonucleotide. Q9UBB5. TR-FRET. inhibition, % at 4.4 µM. 0.31% of 370,000 active. AID 686964; in the data active = inhibition above about 13%
# PG9 binder – PG9 antibody binding by small molecule | AID 624416 | 0.43% of 360,000 active | inhibition, % at 6.7 µM | TR-FRET gp120-PG9 antibody binding; in the data active = inhibition above about 8.5%
# LEDGF integ inh – blocks HIV-1 LEDGF/p75-dependent DNA integration; TR-FRET IN-LEDGF/p75 DNA integration, Eu/Cy5; inhibition, % at 3.7 µM; 0.64% of 370,000 active;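 active = inhibition above the screen-wide mean plus 3 SD, cut at about 13% in these data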;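 note: signal is the Cy5 over europium emission ratio at 671 and 618 nm; 0% = plate median of compound wells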
# IN multimer up – counter-screen for LEDGF/p75 integration inhibitors: HIV-1 integrase multimerization activators; shares compounds with LEDGF integ inh; activation, % at 7.7 µM; 17% of 2,000 active; TR-FRET HIV-1 integrase multimerization, biochemical; AID 1053131; in the data active = activation above about 8.9%
# TRFRET interf – TR-FRET optical interference, LEDGF/p75 integration counter-screen | shares compounds with LEDGF integ inh | TR-FRET optical interference counterscreen, HIV-1 IN multimerization | inhibition, % at 7.7 µM | 2,000 tested, under 10 active | AID 1053135;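 active = inhibition above the mean over all tested compounds plus 3 SD, which no compound reached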;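 note: 0% = integrase with antibodies and DMSO and 100% = antibodies without integrase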
# LEDGF integ conf – confirmation of HIV-1 LEDGF/p75-dependent integration inhibitors. shares compounds with LEDGF integ inh. TR-FRET LEDGF/p75-dependent HIV-1 integration, biochemical. inhibition, % at 3.7 µM. 36% of 2,000 active. AID 1053136; in the data active = inhibition above about 14%
# * marks the source's active call; other numbers are inactive results; · = no result shown. Compounds with a hit are over-represented: about 3.5% of the library has one in this group of screens.
SMILES,UHRF1 binding,DNMT1 block,rCAG binder,MBD2 inh,PG9 binder,LEDGF integ inh,IN multimer up,TRFRET interf,LEDGF integ conf
COc1ccc(-c2cc(-c3ccccc3)c(C#N)c(SCC(=O)O)n2)cc1,-0.4,4.5,10.5,-4.1,0.8,3.4,·,·,·
O=C(NCc1cccs1)C1CCN(S(=O)(=O)c2ccc([N+](=O)[O-])cc2)CC1,-0.1,·,4.0,-2.4,·,-2.2,·,·,·
NC(=O)Cn1c(=O)n(CCC(=O)NCCSCc2ccccc2)c(=O)c2ccccc21,1.4,2.6,-7.3,3.2,-0.6,63.9*,-1.9,9.7,1.1
N#Cc1cc(Cl)c(N2CCOCC2)cc1C#N,13.8,-0.8,-2.3,8.6,-1.4,-0.9,·,·,·
O=C(/C=C/[C@H]1O[C@@H](n2ccc(=O)[nH]c2=O)[C@H](O)[C@@H]1O)NC1CCN(Cc2ccccc2)C1 (some centres not stated),-0.9,3.7,2.2,-2.0,-0.7,2.3,·,·,·
COc1cc(Cl)c(CNC[C@H]2O[C@@H](n3cnc(C(N)=O)n3)[C@H](O)[C@@H]2O)c(Cl)c1O,-2.9,0.4,2.6,-4.2,-0.8,1.2,·,·,·
COc1ccc(S(=O)(=O)NC(=O)C2(C)CCN2C(=O)Cc2ccccc2Cl)cc1 (configuration not stated),0.6,0.8,4.2,-4.1,-1.1,3.8,·,·,·
Cc1c(C(=O)NCCC#N)sc(=O)n1Cc1ccc(C(=O)N(C)C)cc1,-0.8,2.2,0.4,3.0,-1.8,32.0*,-1.0,5.0,-5.4
O=S(=O)(Nc1ccc(O)c2ncccc12)c1ccccc1F,-5.9,58.7*,17.8,-11.3,-4.7,28.6*,1.2,-5.9,43.8*
CC(NS(=O)(=O)c1cc2c3c(c1)CCC(=O)N3CCC2)c1ccccc1 (configuration not stated),-0.3,1.0,-5.6,7.4,0.5,-2.9,·,·,·
O=C(O)COc1ccc(/C=C/c2nc(-c3ccccc3O)n[nH]2)cc1,-2.3,-3.7,22.0,-5.2,-1.5,0.7,·,·,·
COCC(=O)OC1CCn2c1nc1c2C(=O)C(C)=C(NC(C)=O)C1=O (configuration not stated),13.3,87.7*,2.3,-2.6,-6.1,16.2*,6.0,-21.2,58.4*
Cc1nc(NCCCn2ccnc2)c2ccccc2n1,2.2,-3.3,-2.5,-5.7,1.3,71.2*,-0.6,3.3,-0.1
CN(C)c1ccc(N=Cc2cccn2C)cc1,2.9,-1.3,13.1,-14.2,-75.8,22.5*,1.7,-8.6,10.3
Oc1ccc(Nc2ccccc2F)c2cccnc12,-3.2,·,·,-15.7,·,34.2*,1.6,-8.2,1.2
COCC(Cc1ccccc1)NC(=O)Cn1cc(C)c(=O)[nH]c1=O (configuration not stated),-1.8,5.5,0.6,-1.4,-1.3,2.5,·,·,·
CCOc1ccc(OCCn2c(=S)[nH]c3ccccc32)cc1,-0.1,-4.2,0.9,-2.8,-2.2,2.0,·,·,·
CC(=O)Nc1ccc(OCC(C)CN2CCC(C(O)(c3ccccc3)c3ccccc3)CC2)cc1 (configuration not stated),-0.3,·,3.0,1.6,·,-0.8,·,·,·
Cc1ccccc1NC(=S)NNC(=O)c1csc2c1CCC(C)C2 (configuration not stated),-1.8,0.1,14.0,-1.9,0.7,50.7*,0.5,-2.4,0.5
CCOC(=O)C1=C(C)N(CCCC(=O)O)C(=O)NC1C(CC)CC (configuration not stated),0.6,0.9,1.9,-0.6,-2.3,0.7,·,·,·
Cc1ccc(S(=O)(=O)Nc2cc(C(=O)N3CCOCC3)ccc2N2CCCCC2)cc1,2.0,-0.4,0.1,-4.9,-0.8,24.5*,0.9,-4.6,-1.9
CC1=CC(=O)N(c2ccn(C)n2)C1=O,-1.6,1.0,-1.4,-4.9,-0.7,0.7,·,·,·
COc1cccc2c1C(=O)c1c(O)c3c(c(O)c1C2=O)C[C@@](O)(C(=O)CO)C[C@@H]3O[C@H]1C[C@H](N)[C@@H](O)[C@H](C)O1,·,-175.9,·,·,·,·,·,·,·
C=CCCC[C@H]1OC(=O)[C@H](C)NC(=O)[C@H](C(C)C)NC(=O)[C@@H]2CCCN2C(=O)[C@H](Cc2ccccc2)OC(=O)[C@@H](C(C)C)N(C)C(=O)[C@H](C(C)C)NC(=O)C1(C)C,18.2,·,9.3,10.7,-0.2,16.2*,0.2,-1.2,-8.0
O=C(NC1CCCC1)C1c2ccccc2OCC(=O)N1CCc1ccccc1 (configuration not stated),-1.1,·,-0.6,-1.1,1.2,6.7,·,·,·
SMILES,UHRF1 binding,DNMT1 block,rCAG binder,MBD2 inh,PG9 binder,LEDGF integ inh,IN multimer up,TRFRET interf,LEDGF integ conf
O=[N+]([O-])c1cc2oc3c(c2c(C=NCc2ccccc2)c1O)CCCC3,-7.8,0.7,14.2,-7.2,-0.7,25.3*,1.2,-5.9,70.7*
O=C(N/N=C/C=C/c1ccccc1[N+](=O)[O-])c1cccs1,-1.0,-0.2,-0.8,-1.8,-0.5,4.6,·,·,·
COC(=O)/C(C#N)=C/c1ccc(OC(=O)c2ccccn2)cc1,1.3,-0.9,3.0,0.1,-2.2,14.3*,0.5,-2.3,-0.4
COc1ccccc1C(=O)COC(=O)c1cc(=O)[nH]c2ccccc12,2.8,2.2,0.2,0.7,5.2,-3.4,·,·,·
O=c1[nH]c2cc3c(cc2cc1CN(Cc1cccnc1)Cc1nnnn1Cc1ccco1)OCCO3,34.4*,8.2,20.8,11.4,-0.4,38.8*,14.4*,-72.5,27.9*
CC(C)N1CCC(N2CCN(Cc3ccc4nonc4c3)CC2CCO)CC1 (configuration not stated),-2.2,3.1,1.9,0.1,-1.2,1.2,·,·,·
Cc1ccc(S(=O)(=O)N2CCOCC2)cc1C(=O)NC1CCSc2ccccc21 (configuration not stated),-1.5,1.0,1.0,-3.1,-2.8,0.1,·,·,·
COC(=O)c1ccc(CN2C(=O)c3ccccc3C2=O)cc1,-0.2,-0.3,-4.5,-1.5,1.7,-1.9,·,·,·
COc1ccccc1CNc1ccc2c(c1)OC[C@H](CC(C)C)NS2(=O)=O,-3.6,·,0.4,2.8,5.6,20.3*,2.8,-10.1,-4.4
Cc1ccc(NC(=O)CCN2C(=O)C3CC=CCC3C2=O)cc1Cl (configuration not stated),0.0,1.9,-0.5,1.9,0.8,0.7,·,·,·
Cn1c(NCc2ccc3occc3c2)nc2cc(-c3cccc(C(F)(F)F)c3)sc2c1=O,-1.1,-16.1,2.2,-7.2,-1.5,-0.7,·,·,·
O=C(Cc1csc(N2CCOCC2)n1)N/N=C/c1ccc(O)c(O)c1O,4.9,18.9,14.7,1.4,-1.4,55.2*,44.1*,-156.6,60.0*
